In the library only some 1.7% were active in any assay of this set; here they are far more common.
CCHF vOTU inh-1 – blocks the CCHF virus ovarian tumor domain protease. AID 651958. CCHFV vOTU protease, Pep-AMC fluorescence. 370,000 tested, 0.55% active. inhibition, % at 11.5 µM; further: 0% = vehicle wells with enzyme and 100% = no enzyme wells
RecA splice inh – Mtb RecA intein splicing inhibition; P9WHJ3; cell-free RecA intein splicing, fluorescence; inhibition, % (no concentration beside the values); 290,000 tested, 0.75% active; in the data active means inhibition above about 30%;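 further: 0% = vehicle wells and 100% = reference inhibitor control wells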
Target sequence (P9WHJ3 whole entry, looked up, canonical isoform): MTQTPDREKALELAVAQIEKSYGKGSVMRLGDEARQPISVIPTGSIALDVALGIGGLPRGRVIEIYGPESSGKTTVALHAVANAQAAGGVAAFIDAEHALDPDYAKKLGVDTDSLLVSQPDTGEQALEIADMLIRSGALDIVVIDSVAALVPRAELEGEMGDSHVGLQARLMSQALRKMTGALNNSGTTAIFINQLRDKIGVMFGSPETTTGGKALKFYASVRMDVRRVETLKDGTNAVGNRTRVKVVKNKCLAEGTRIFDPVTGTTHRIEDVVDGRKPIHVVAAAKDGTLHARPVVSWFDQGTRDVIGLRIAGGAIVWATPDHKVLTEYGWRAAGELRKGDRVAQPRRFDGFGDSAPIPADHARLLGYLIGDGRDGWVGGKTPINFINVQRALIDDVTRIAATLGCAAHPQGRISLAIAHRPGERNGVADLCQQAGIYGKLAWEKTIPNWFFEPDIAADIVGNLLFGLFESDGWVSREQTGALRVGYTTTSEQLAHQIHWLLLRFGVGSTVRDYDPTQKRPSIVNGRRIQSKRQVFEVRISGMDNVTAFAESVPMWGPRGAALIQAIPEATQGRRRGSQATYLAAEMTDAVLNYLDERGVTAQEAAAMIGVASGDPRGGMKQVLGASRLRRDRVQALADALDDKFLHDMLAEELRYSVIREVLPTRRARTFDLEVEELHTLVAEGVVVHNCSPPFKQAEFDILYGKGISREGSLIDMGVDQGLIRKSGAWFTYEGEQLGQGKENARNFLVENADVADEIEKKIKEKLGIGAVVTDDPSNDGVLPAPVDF
Mtb hypoxia inh – reduces hypoxia-regulated biosensor signal in M. tuberculosis; 300,000 tested, 0.1% active; M. tuberculosis hypoxia-regulated fluorescent reporter, fluorescence; fluorescence inhibition, % (test concentration not listed); in the data active means fluorescence inhibition mostly above about 23%, no sharp cut-off; inactive means mostly below about 17%
Mtb bLac sens – beta-lactam sensitization of Mtb H37Rv | 330,000 tested, 0.27% active | inhibition, % at 25 µM | M. tuberculosis H37Rv growth with meropenem, percent inhibition; call rule not given here;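 further: growth measured after seven days incubation then overnight dye step; 0% = bacteria only wells and 100% = bacteria with antibiotic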
PfHsp40 rescue – rescue of PfHsp40-mediated yeast toxicity | S. cerevisiae expressing PfHsp40, growth rescue, ATP luminescence | growth rescue, % at 12.5 µM | 340,000 tested, 0.68% active | AID 504582; in the data active means growth rescue above about 28%, passing the limit was not always enough;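 further: yeast W303a lacking pdr1 and pdr3 grown in galactose medium; growth measured after three days at 30 °C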
CCHF vOTU inh-2 – confirmation of CCHF virus vOTU protease inhibitors; shares compounds with CCHF vOTU inh-1; Recombinant CCHFV vOTU, Pep-AMC fluorescence; inhibition, % at 11.5 µM; 1,900 tested, 17% active
* marks the source's active call; other numbers are inactive results; ? = inconclusive; . = no result shown. Unless noted, no stated cut-off is given here; in the data, active means inhibition above about 30%; inactive means the rest.

SMILES	CCHF vOTU inh-1	RecA splice inh	Mtb hypoxia inh	Mtb bLac sens	PfHsp40 rescue	CCHF vOTU inh-2
Cc1ccc(-n2cccc2/C=C2/C(=N)N3C(=NC2=O)SN=C3S(C)(=O)=O)cc1Cl	52*	.	7	-9	0	8
O=C(c1cccc(F)c1)N1CCC(N2CCCCCC2)CC1	7	-2	.	-6	0	.
CCc1c(C(=O)NN=Cc2ccsc2)csc1C	.	.	3	.	.	.
CC(C)(C)OC(=O)NCCc1nnc(SCc2ccccc2Cl)o1	1	1	0	1	-1	.
COc1cccc(C=C(C(=O)OCC(=O)NCC2CCCO2)c2ccccc2)c1 (stereo unspecified)	.	.	2	.	.	.
Cc1ccc(C2NC(=O)NC(O)(C(F)(F)F)C2C(=O)c2ccccc2)o1 (stereo unspecified)	1	-1	1	12	1	.
O=[N+]([O-])c1cccc(CN2C(Cc3ccccc3)COCCS2(=O)=O)c1 (stereo unspecified)	.	.	16	.	.	.
O=C(COC(=O)c1cc2ccccc2cc1O)NC1CCCCC1	9	.	-1	75	-1	.
Cc1nnc(SCC(=O)NN=Cc2cc(Cl)c(O)c(Cl)c2)s1	.	.	1	.	.	.
CCOC1OC(C(=O)N2CCCCCCC2)=CC(c2coc3ccccc3c2=O)C1CCCO (stereo unspecified)	.	.	-2	.	.	.
CCCCCCCCN1C(=O)[C@@H](CC(=O)N2CCN(C(=O)c3ccco3)CC2)C[C@@]2(C(=O)OC)C1=C[C@H](C(C)C)O[C@@H]2C1CC1	32*	.	.	.	.	26
CC(=O)Nc1ccc(NC2=C/C(=N/S(=O)(=O)c3cccs3)c3ccccc3C2=O)cc1	110*	.	.	13	1	97*
CC1CCN(C2=C(NS(=O)(=O)c3ccc(Br)cc3)C(=O)c3ccccc3C2=O)CC1	14	9	-13	2	2	.
O=C1NC[C@@H](CCCCN2C[C@H](Cc3ccc(O)cc3)N(CCC3CCCCC3)C(=O)C2=O)N(CC2CCCCC2)C1=O	35*	.	.	.	.	-13
O=C1NC(c2ccc(-c3ccccc3[N+](=O)[O-])o2)C(C(=O)c2ccc(F)cc2)C(O)(C(F)(F)F)N1 (stereo unspecified)	42*	83*	8	14	1	5
COc1ccc(-c2oc(NC(=O)CSc3ncn[nH]3)c(C#N)c2-c2ccc(OC)cc2)cc1	.	18	-10	-3	1	.
COc1ccc(/C=N/N=C2/NC(=O)C(CC(=O)O)S2)cc1OCc1ccc(Cl)cc1 (stereo unspecified)	31*	-10	.	3	0	-1
Cc1ccc2c(nc3sc(=Cc4cccs4)c(=O)n32)c1C	.	.	-1	.	.	.
O=[N+]([O-])c1ccccc1-c1ccc(C(=S)N2CCCC2)o1	30*	3	-1	2	1	39*
COc1ccc(CCNC(=O)CSc2nc(N)c(C#N)c(-c3cccs3)c2C#N)cc1OC	32*	4	-2	-4	0	-4
CCCC[C@@H]1C=C(C(=O)O)[C@H](c2ccc(CC)cc2)N1S(=O)(=O)c1ccc(C)cc1	30*	.	-1	0	1	21
CCN1CC2C3C(=O)N(Cc4ccccc4)C(=O)C3[C@](Cc3ccccc3)(C1=O)N2C(=O)c1ccc(C)cc1 (stereo partly specified)	.	.	18	.	.	.
Cc1ccc(/C=C/C(=O)Nc2nccs2)o1	51*	8	11	1	6	2
CC(NC(=O)Nc1ccc(O)cc1)(C(F)(F)F)C(F)(F)F	52*	-6	14	-11	-1	-2
COc1ccc(CC(=O)NN=C(C)CC(=O)N(C)c2ccccc2)cc1	.	.	-1	.	.	.
SMILES	CCHF vOTU inh-1	RecA splice inh	Mtb hypoxia inh	Mtb bLac sens	PfHsp40 rescue	CCHF vOTU inh-2
N#Cc1cc2ccc(N3CCOCC3)cc2cc1C#N	73*	-2	20	3	0	-58
O=C(NCc1ccc2c(c1)OCO2)c1cccc(C(=O)NCc2ccc3c(c2)OCO3)c1	0	0	7	4	-1	.
Cc1cccc(CSC(=N)N)c1	-15	-1	3	-1	1	.
O=c1[nH]c2cc3ccccc3cc2nc1-c1nnnn1C1CCCC1	30*	.	.	.	.	11
COc1ccccc1/C=N/NC(=O)c1ccc(=O)n(C)c1	31*	-4	.	2	-1	-5
CC(C(=O)Nc1ccc2ccccc2c1)C1C[C@]1(C)C(NS(=O)(=O)c1ccccc1)c1ccccc1 (stereo partly specified)	.	.	-2	.	.	.
O=c1oc(CCCO)cc2ccc(C=Cc3cccc([N+](=O)[O-])c3)cc12	.	.	2	.	.	.
Cc1cc(C)nc(NC(=O)/C=C/c2ccccc2Cl)n1	13	8	.	3	1	.
COc1ccc(NS(=O)(=O)c2ccc(O)c(NC(=O)c3ccc(S(=O)(=O)N4CCCC4)cc3)c2)cc1	34*	.	3	-10	-1	-6
CCOC(=O)C1=C(C)OC(=CC=Cc2ccccc2)C1=O	30*	.	.	.	.	-9
CCC1=C2CCC3C(=O)N(C)C(=O)C3C2[C@@]2(Cc3ccccc3)C(=NCC(=O)OC)OC(=O)N2C1=O (stereo partly specified)	.	.	21	.	.	.
Cc1ccc(SC2=C(Sc3ccc(C)cc3)C(=O)c3ccccc3C2=O)cc1	-1	12	3	-2	-1	.
COC(=O)C1CN(Cc2ccccc2)CCS(=O)(=O)N1Cc1cn(Cc2ccc(F)cc2)nn1 (stereo unspecified)	0	.	.	.	.	.
CC(=NS(=O)(=O)c1ccc(C)cc1)N1CCN(S(=O)(=O)c2ccccc2)C1	.	.	-5	.	.	.
COc1ccc(CN2CCN(c3ccc(F)cc3)CC2)c(OC)c1OC	0	-3	6	-5	0	.
CCOC(=O)C1CCN(Cc2oc(CO)cc(=O)c2O)CC1	41*	.	-79	?	-1	-13
Cc1nnc(N/N=C/c2ccc(-c3ccc(Br)cc3)o2)n1N	77*	0	.	100	-1	-2
O=C(O)CC1S/C(=N/N=C/c2ccc(-c3ccc(Cl)cc3[N+](=O)[O-])o2)NC1=O (stereo unspecified)	36*	70*	.	5	1	15
COc1ccc(CN2CCC(=O)N(C(CO)Cc3ccccc3)CC2)cc1OC (stereo unspecified)	.	.	0	.	.	.
O=C(c1ccc2nc(-c3ccco3)c(-c3ccco3)nc2c1)N1CCN(c2ncccn2)CC1	32*	-17	0	4	1	50*
CC(CC(=O)Nc1ccc(C)c(Cl)c1)=NNC(=O)Cc1cccs1	.	.	5	.	.	.
CC(C)C(NC(=O)c1ccccc1)C(=O)N1CCc2ccccc21 (stereo unspecified)	.	.	3	.	.	.
CCN(CC)S(=O)(=O)c1cc(NC(=O)CN2C(=O)NC(C)(c3ccccc3)C2=O)ccc1C (stereo unspecified)	34*	3	7	-1	-1	4
CCN(CC)CCOc1ccc(Br)cc1	-16	-2	8	-3	0	.
O=C(/C=C\Nc1ccccc1Br)c1ccc2c(c1)OCO2	32*	-2	2	-3	1	-6
O=C(C[C@@H]1C/C=C/CCCC(=O)O[C@H](c2ccccc2)CNC1=O)N[C@H](CO)Cc1ccccc1	31*	.	.	-1	0	-25
CC(=O)c1cccc(-c2ccnc3c2CC(C(=O)Nc2cccc(C(F)(F)F)c2)O3)c1 (stereo unspecified)	33*	.	.	.	.	-8
O=C1OC(Nc2cc(Br)cc3cccnc23)c2ccccc21 (stereo unspecified)	111*	-7	5	3	3	100*
O=S(=O)(c1ccc(NC(=S)Nc2ccccc2)cc1)N1CCOCC1	0	-3	7	1	1	.
CCOc1ccc(-c2c(C(=O)NN=Cc3ccc(OC(C)C)cc3)nnn2-c2nonc2N)cc1	.	.	-1	.	.	.
